Screening results from PubChem.
An excerpt weighted towards active compounds, which were near 0.9% of everything screened.
PfHsp40 yeast = rescue of yeast from PfHsp40 toxicity, primary screen, S. cerevisiae, ATP luminescence. S. cerevisiae expressing PfHsp40, growth rescue. growth rescue, % at 12.5 µM. 340,000 tested, 0.68% active. AID 504582, 2011; in the data active = growth rescue above about 28%, passing the limit was not always enough; inconclusive = no clear call, values can overlap the other calls;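 also: yeast W303a lacking pdr1 and pdr3 grown in galactose medium; growth measured after three days at 30 °C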
ugtP null kill = growth inhibition of ugtP-null S. aureus, primary screen, RN4220 ugtP deletion, OD600; AID 1259309, 2017; 16 h; growth inhibition, % (concentration not given with the values); 330,000 tested, 0.54% active; in the data active = growth inhibition above about 68%
BioA inh-1 = M. tuberculosis BioA enzyme inhibitors, primary screen, biochemical, plate reader, single point, HTS. purified M. tuberculosis BioA enzyme. inhibition, % at 9.99 µM. 360,000 tested, 0.096% active. AID 602481, 2012; in the data active = inhibition above about 40%; inconclusive = no clear call, values can overlap the other calls
Sa RN4220 lethal = growth inhibition of S. aureus RN4220, primary screen, OD600 | inhibition, % (concentration not given with the values) | 330,000 tested, 0.33% active | 16 h; in the data active = inhibition above about 85%
Mtb bLac sens = beta-lactam sensitization of Mtb H37Rv, H37Rv. inhibition, % at 25 µM. 330,000 tested, 0.27% active. AID 434955, 2010. M. tuberculosis H37Rv growth with meropenem, percent inhibition;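 also: growth measured after seven days incubation then overnight dye step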
BioA inh-2 = Mtb BioA enzyme inhibitors, dose response, biochemical, plate reader, cherry-pick samples, set 03 | shares compounds with BioA inh-1 | purified BioA enzyme | max activity, % | 310 tested, under 10 active;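 also: top concentration of the dilution series was 10 µM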
Target sequence (P9WQ81 whole entry, looked up): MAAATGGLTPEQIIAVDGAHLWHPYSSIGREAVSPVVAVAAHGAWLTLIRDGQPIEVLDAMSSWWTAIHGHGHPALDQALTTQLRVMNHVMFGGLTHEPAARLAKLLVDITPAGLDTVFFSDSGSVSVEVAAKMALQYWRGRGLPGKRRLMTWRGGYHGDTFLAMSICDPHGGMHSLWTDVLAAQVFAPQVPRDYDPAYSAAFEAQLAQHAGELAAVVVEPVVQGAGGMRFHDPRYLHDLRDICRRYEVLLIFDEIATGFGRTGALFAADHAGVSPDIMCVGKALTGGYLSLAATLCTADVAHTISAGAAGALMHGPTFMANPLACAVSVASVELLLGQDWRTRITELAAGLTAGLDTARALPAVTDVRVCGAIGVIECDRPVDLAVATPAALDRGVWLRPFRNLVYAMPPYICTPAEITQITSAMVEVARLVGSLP
HepG2 tox 2 = cytotoxicity in HepG2 cells, dose response, cytotoxicity control, cell-based, plate reader, cherry-pick, two tests | shares compounds with BioA inh-1 | max activity, % | AID 651898, 2012 | 310 tested, under 10 active
NIH3T3 tox 5 = cytotoxicity in NIH3T3 fibroblasts, dose response, cytotoxicity control, cell-based, plate reader, cherry-pick, two tests. shares compounds with BioA inh-1. activity change, negative = cytotoxicity, % at 26 µM. 310 tested, under 10 active
Each line names hits and unclear results; the compound was inactive in the other large screens (follow-up assays come after a bar, where shown). Unless noted, no rule for the calls is given here.

O=C(NC1CCCc2c1cnn2-c1cc(F)cc(F)c1)c1ccc[n+]([O-])c1 (stereo not given)	BioA inh-1 64.6 | BioA inh-2 inactive | HepG2 tox 2 inactive | NIH3T3 tox 5 inactive
CCC(=O)c1ccc(OCC(=O)O)cc1	none (no result: BioA inh-1, Mtb bLac sens)
CC1CN(C(C)CO)C(=O)c2cccc(NC(=O)Cc3ccccc3)c2OC1CN(C)C(=O)NC1CCCCC1 (stereo not given)	none (no result: PfHsp40 yeast, BioA inh-1, Mtb bLac sens)
COCCNC(=O)C[C@@H]1CC[C@@H]2[C@@H](COc3ccc(NC(=O)Nc4cccc(F)c4)cc3C(=O)N2C)O1	BioA inh-1 40.3 (no result: PfHsp40 yeast, ugtP null kill, Sa RN4220 lethal, Mtb bLac sens) | BioA inh-2 inactive | HepG2 tox 2 inactive | NIH3T3 tox 5 inactive
Cc1cc(=O)oc2cc(O)cc(O)c12	none (no result: ugtP null kill, Sa RN4220 lethal, Mtb bLac sens)
COc1ccc(Cc2c(-c3ccc(OC)c(OC)c3)nc3ccc(C)cn23)c(C)c1	BioA inh-1 78.7 (no result: PfHsp40 yeast, ugtP null kill, Sa RN4220 lethal, Mtb bLac sens) | BioA inh-2 inactive | HepG2 tox 2 inactive | NIH3T3 tox 5 inactive
O=c1cc(O)c2ccccc2n1Cc1ccccc1	none
COc1cc(C=NNc2snc(SC)c2C#N)ccc1O	none (no result: PfHsp40 yeast, BioA inh-1, Mtb bLac sens)
O=C(O)CC1c2cc(C(F)(F)F)ccc2S(=O)(=O)N1C1CCCC1 (stereo not given)	none (no result: PfHsp40 yeast, BioA inh-1, Mtb bLac sens)
COc1ccc(C2CC(c3ccccc3)=NN2c2ccc(S(N)(=O)=O)cc2)cc1OC (stereo not given)	none (no result: BioA inh-1)
O=C(Nc1cccnc1)c1ccc(N2CCOCC2)c([N+](=O)[O-])c1	BioA inh-1 49.2 | BioA inh-2 inactive | HepG2 tox 2 inactive | NIH3T3 tox 5 inactive
CC1OC(OC2C(O)C(C)OC(OC(=O)[C@]34CCC(C)(C)CC3C3=CCC5[C@@]6(C)CC(O)C(OC7OC(CO)C(O)C(O)C7O)[C@@](C)(C(=O)O)C6CC[C@@]5(C)[C@]3(CO)CC4)C2OC2OC(C)C(OC3OCC(OC4OC(CO)C(O)C(O)C4O)C(O)C3O)C(O)C2O)C(O)C(O)C1O (stereo not given in full)	none (no result: PfHsp40 yeast, BioA inh-1, Mtb bLac sens)
O=C(Nc1cccnc1)c1ccc(N2CCCC2)c([N+](=O)[O-])c1	BioA inh-1 72.1 | BioA inh-2 inactive | HepG2 tox 2 inactive | NIH3T3 tox 5 inactive
CCCc1c(OCCCOc2ccc(OCC(=O)O)cc2)ccc(C(C)=O)c1O	BioA inh-1 79.2 | BioA inh-2 inactive | HepG2 tox 2 inactive | NIH3T3 tox 5 inactive
COc1ccc(NC2CCCN(C(=O)c3ccc(C(C)=O)s3)C2)cc1 (stereo not given)	BioA inh-1 83.7 | BioA inh-2 inactive | HepG2 tox 2 inactive | NIH3T3 tox 5 inactive
COc1ccc(Cc2c(-c3ccc(OC)c(OC)c3)nc3c(C)cc(Br)cn23)c(C)c1	BioA inh-1 68.8 (no result: PfHsp40 yeast, ugtP null kill, Sa RN4220 lethal, Mtb bLac sens) | BioA inh-2 inactive | HepG2 tox 2 inactive | NIH3T3 tox 5 inactive
COCCNC(=O)C[C@H]1CC[C@@H]2[C@@H](COc3ccc(NC(=O)Nc4cccc(F)c4)cc3C(=O)N2C)O1	BioA inh-1 55.3 (no result: PfHsp40 yeast, ugtP null kill, Sa RN4220 lethal, Mtb bLac sens) | BioA inh-2 inactive | HepG2 tox 2 inactive | NIH3T3 tox 5 inactive
C=C1CCN(C(C(=O)OCc2ccc(C)cc2)C(C)C)S(=O)(=O)c2ccccc21 (stereo not given)	none (no result: PfHsp40 yeast, BioA inh-1, Mtb bLac sens)
CCOC(=O)C1=C(c2ccccc2)NC(=O)NC1c1cc(Cl)c(O)c(OC)c1 (stereo not given)	none (no result: BioA inh-1)
O=C(Nc1ccc(N2CCOCC2)c(Cl)c1)c1cccnc1	BioA inh-1 47.3 | BioA inh-2 inactive | HepG2 tox 2 inactive | NIH3T3 tox 5 inactive
COCCNC(=O)C[C@@H]1CC[C@@H]2[C@H](COc3ccc(NC(=O)Nc4cccc(F)c4)cc3C(=O)N2C)O1	BioA inh-1 44.7 (no result: PfHsp40 yeast, ugtP null kill, Sa RN4220 lethal, Mtb bLac sens) | BioA inh-2 inconclusive | HepG2 tox 2 inactive | NIH3T3 tox 5 inactive
O=C(COc1ccc2ccc(=O)oc2c1)Nc1cccnc1	BioA inh-1 49.2 | BioA inh-2 inactive | HepG2 tox 2 inactive | NIH3T3 tox 5 inactive
COC(=O)C1=C(c2ccc(Cl)c(C(F)(F)F)c2)CC2CCC1N2C(=O)NCc1ccco1 (stereo not given)	none (no result: PfHsp40 yeast, BioA inh-1, Mtb bLac sens)
COC(=O)C1=CC(C(=O)OC)C2C3=C(C(=O)[C@]2(C)NC(=O)c2ccccc2)C(C)n2c(=O)n(-c4ccccc4)c(=O)n2C3C1 (stereo not given in full)	none (no result: PfHsp40 yeast, BioA inh-1, Mtb bLac sens)
